The sample as a whole holds a higher share of hits than the screen did.
Dicer processing: blocks human Dicer maturation of pre-miR-21 | Q9UPY3 | cat-ELCCA pre-miR-21 Dicer processing, chemiluminescence; stronger effect = higher value | z-score at 25 µM | hit rate 6% among 47,000; in the data active = z-score above about 3, passing the limit was not always enough;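 also: plate controls were vehicle for no effect and no enzyme for full effect; higher signal means more uncleaved substrate so more Dicer inhibition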
Target sequence (Q9UPY3 whole entry, looked up): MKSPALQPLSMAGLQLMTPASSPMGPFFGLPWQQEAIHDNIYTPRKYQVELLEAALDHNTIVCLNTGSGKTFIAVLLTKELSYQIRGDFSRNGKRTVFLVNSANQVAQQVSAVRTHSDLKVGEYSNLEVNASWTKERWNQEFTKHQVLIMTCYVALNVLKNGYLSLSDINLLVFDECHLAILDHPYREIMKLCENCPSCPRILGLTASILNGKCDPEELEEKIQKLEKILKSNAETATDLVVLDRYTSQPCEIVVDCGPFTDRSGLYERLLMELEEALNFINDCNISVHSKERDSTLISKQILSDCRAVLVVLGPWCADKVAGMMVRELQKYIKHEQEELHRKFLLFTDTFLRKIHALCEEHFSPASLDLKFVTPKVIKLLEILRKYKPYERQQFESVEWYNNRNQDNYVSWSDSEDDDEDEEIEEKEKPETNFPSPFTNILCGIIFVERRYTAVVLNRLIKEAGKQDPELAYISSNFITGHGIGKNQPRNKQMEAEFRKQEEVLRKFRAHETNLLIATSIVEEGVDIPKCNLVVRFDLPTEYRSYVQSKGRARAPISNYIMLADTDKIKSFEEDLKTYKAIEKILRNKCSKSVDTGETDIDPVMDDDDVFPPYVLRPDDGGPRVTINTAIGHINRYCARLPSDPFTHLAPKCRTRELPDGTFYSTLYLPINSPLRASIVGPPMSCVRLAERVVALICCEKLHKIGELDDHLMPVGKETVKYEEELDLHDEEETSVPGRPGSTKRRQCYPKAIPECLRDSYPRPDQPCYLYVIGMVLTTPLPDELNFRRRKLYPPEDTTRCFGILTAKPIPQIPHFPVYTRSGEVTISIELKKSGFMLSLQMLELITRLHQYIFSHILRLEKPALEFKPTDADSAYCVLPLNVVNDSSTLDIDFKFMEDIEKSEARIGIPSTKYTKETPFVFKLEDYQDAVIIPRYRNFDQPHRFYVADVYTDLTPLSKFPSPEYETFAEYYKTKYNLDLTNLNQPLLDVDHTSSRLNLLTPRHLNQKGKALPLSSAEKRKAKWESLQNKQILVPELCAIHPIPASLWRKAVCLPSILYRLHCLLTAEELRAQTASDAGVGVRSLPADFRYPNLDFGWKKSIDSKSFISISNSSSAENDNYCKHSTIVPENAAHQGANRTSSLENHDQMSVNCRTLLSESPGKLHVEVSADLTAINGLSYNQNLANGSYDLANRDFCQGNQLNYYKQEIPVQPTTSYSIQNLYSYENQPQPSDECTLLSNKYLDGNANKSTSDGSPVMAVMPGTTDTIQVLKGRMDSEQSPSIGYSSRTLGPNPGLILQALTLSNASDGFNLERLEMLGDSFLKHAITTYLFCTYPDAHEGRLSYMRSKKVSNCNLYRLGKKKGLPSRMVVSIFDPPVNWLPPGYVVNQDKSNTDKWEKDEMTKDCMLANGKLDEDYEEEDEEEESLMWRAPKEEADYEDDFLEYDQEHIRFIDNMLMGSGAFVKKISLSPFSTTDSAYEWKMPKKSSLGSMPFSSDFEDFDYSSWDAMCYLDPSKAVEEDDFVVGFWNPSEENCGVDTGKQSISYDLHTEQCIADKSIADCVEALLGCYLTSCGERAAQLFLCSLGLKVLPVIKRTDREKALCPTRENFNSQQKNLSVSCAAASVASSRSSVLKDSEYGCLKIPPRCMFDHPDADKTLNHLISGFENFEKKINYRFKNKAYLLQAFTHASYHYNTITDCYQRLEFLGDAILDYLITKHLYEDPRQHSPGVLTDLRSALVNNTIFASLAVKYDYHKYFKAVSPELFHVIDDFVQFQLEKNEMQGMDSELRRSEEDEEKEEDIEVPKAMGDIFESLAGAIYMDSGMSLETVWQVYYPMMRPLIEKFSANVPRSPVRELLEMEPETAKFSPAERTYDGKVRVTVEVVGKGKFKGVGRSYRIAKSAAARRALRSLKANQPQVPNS
Active calls of the source: *.

SMILES	Dicer processing
CCOC(=O)C(NC(=O)CC)(Nc1nc2ccccc2s1)C(F)(F)F (centres undefined)	0.65
COCCCNCCn1cnc2c(N)ncnc21	-2.41
COc1ccc(CCNC(=S)NCCc2ccccc2)cc1OC	0.7
Nc1cc(=O)[nH]c(SCc2ccc(Cl)cc2Cl)n1	-0.88
CC(C)(C)NC(=O)c1nn2c(c1Cl)NC(c1ccco1)CC2C(F)(F)F (centres undefined)	3.18*
CCSCCOC(=O)C1=C(C)NC2=C(C(=O)CC(c3cccs3)C2)C1c1cccc(O)c1 (centres undefined)	0.51
Cc1ccc(O)c(C2=NN3C(C2)c2ccccc2OC3C(C)C)c1 (centres undefined)	0.45
CN(CCOC(=O)c1ccco1)C(C)(C)C	3.37*
COc1ccc(C(c2c(N)nc(SCC(C)=O)[nH]c2=O)c2c(N)nc(SCC(C)=O)[nH]c2=O)cc1	-0.63
O=c1c2ccccc2nnn1-c1ccc(Br)cc1	1.02
Cc1ccc(C)c(NCc2ccc3c(c2)OCO3)c1	5.43*
Oc1cc2c(cc1C(c1ccc(C(F)(F)F)cc1)N1CCCCC1)OCO2 (centres undefined)	3.77*
Nc1sc(-c2ccccc2)cc1-c1n[nH]c(=S)n1Cc1ccccc1	-8.86
CN1CCN(c2ncnc3sc4c(c23)CCCC4)CC1	3.1*
CCOC(=O)C1=C(C)NC2(O)c3ccccc3C(=O)C12O (centres undefined)	-4.19
COc1ccc(Br)cc1CN1CCC(N2CCN(c3ccccc3OC)CC2)CC1	1.98
CN1C(=O)C2(/C(=C(/O)c3ccc(Cl)cc3)C(=O)C(=O)N2CCN2CCOCC2)c2ccccc21 (centres undefined)	-0.98
COC(=O)c1c(NC(=O)CCCC(=O)O)sc2c1CCC2	4.35*
O=C1CC(c2nc3ccccc3n2Cc2ccccc2Cl)CN1c1ccccc1 (centres undefined)	4*
c1ccc(-c2cn3c4ccccc4n(CCN4CCOCC4)c3n2)cc1	4.11*
CC(C)Oc1cc(O)c2c(=O)c(-c3ccc(O)cc3)coc2c1	1.66
N#C/C(=C\c1cccc2ccccc12)C(N)=O	-2.31
O=C(O)c1cc(=O)c2c(OCC(O)COc3cccc4oc(C(=O)O)cc(=O)c34)cccc2o1	2.55
CC(C)/C(N)=N/C(=S)Nc1ccccc1	-0.61
OCCCCn1cnc2cc(Cl)c(Cl)cc21	-0.81
SMILES	Dicer processing
CC(=O)Nc1ccc(S(=O)(=O)NC2CCS(=O)(=O)C2)cc1 (centres undefined)	2.21
COC(=O)Cn1cnc(=O)c(C#N)c1C	3.37*
CC1CCN(C(=O)CN2C(=O)C(=O)c3ccccc32)CC1	1.49
Cn1cnc(S(=O)(=O)Nc2ccc3c(c2)C(=O)OC3)c1	0.86
Cc1ccc(S(=O)(=O)n2c(=O)sc3ccccc32)cc1	-0.13
O=C1/C(=C/c2cccs2)CS/C1=C/c1cccs1	-3
COc1ccc(C2=NN3C(C2)c2cc(Cl)ccc2OC3c2ccncc2)cc1 (centres undefined)	9.08*
Nc1nonc1-c1nc2ccccc2n1CC(=O)Nc1ccc(F)cc1	-1.04
CCOC(=O)c1sc(-c2ccccc2)nc1CSc1nnc(SC)s1	8.32
COC(=O)c1nnn(-c2ccc(F)c(Cl)c2)c1C(=O)OC	0.14
CCNC(=O)C(C)NC(=O)OC(C)(C)C (centres undefined)	-0.15
CCOC(=O)C1Cn2c(nc3c(c2=O)C2(CCCC2)Cc2ccccc2-3)S1 (centres undefined)	2.71
CCOC(=O)Cn1c(-c2cccnc2)nc(-c2ccccc2)c1-c1ccccc1	1.14
O=C(O)c1coc2c1/C(=N/Nc1c(Cl)cc(Cl)cc1Cl)CCC2	3.77*
CN1c2ccc(Cl)cc2C(=O)NC1c1ccc([N+](=O)[O-])s1 (centres undefined)	-0.03
O=C1/C(=C/c2ccc3c(c2)OCO3)CCCc2ccccc21	-1.67
CC(C)(C)OC(=O)C1C(=O)CC(C)(O)C(C(=O)OC(C)(C)C)C1c1ccccc1 (centres undefined)	-0.9
Cc1ccc(NC(=O)Nc2ccc(C(F)(F)F)cc2)cc1NS(C)(=O)=O	6.26*
CCSc1nnc2[nH]c(=O)cc(N)n12	2.48
NC(=S)Nc1ccccc1C(F)(F)F	-0.1
O=C1OC2(O)C3C4C=CC(C4)C3C(=O)N2c2ccccc21 (centres undefined)	4.94*
Cc1cc(C)nc(NS(=O)(=O)c2ccc(NCc3cc(Br)ccc3O)cc2)n1	10.3
Cc1nc2ccccn2c1-c1ccnc(SCC(=O)Nc2ccc(F)cc2)n1	-0.85
NNC(=S)NC1CC2CC1C1C=CCC21 (centres undefined)	0.94
C=CCn1c(NCc2cc(C)ccc2O)nc2ccccc21	0.39
SMILES	Dicer processing
CCOc1ccc(C2C(C(=O)OCCOC)=C(C)NC3=C2C(=O)CCC3)cc1OC (centres undefined)	0.31
Cc1ccc(NC(=O)c2cc(N)ccc2[N+](=O)[O-])cc1C	-0.15
COc1cc(OC)cc(N2C(=O)C3CC(C)=C(C)CC3C2=O)c1 (centres undefined)	-2.21
Cc1ccc(C(=O)N2CCSC2=S)cc1	0.71
S=C(NCC1CC1)Nc1ccc2[nH]ccc2c1	4.76*
CCCCn1c(C2CC(=O)N(c3ccccc3)C2)nc2ccccc21 (centres undefined)	-1.2
COC(=O)c1ccc(COC(=O)CCc2nc3ccccc3[nH]c2=O)cc1	2.72
CC(C(=O)N1CCN(Cc2ccccc2)CC1)N1CCN(Cc2ccccc2)CC1 (centres undefined)	0.15
S=C(NCc1ccco1)N/N=C/c1cccnc1	0.6
COc1ccc2cc(CCC(C)=O)ccc2c1	6.98
CCn1c(NCc2ccccn2)nc2ccccc21	0.67
O=C1C2CCCCC2C(=O)N1c1cccc2ccccc12 (centres undefined)	0.16
COc1ccc(CNc2ccccn2)cc1	1.98
CC1=C(CC(=O)O)c2cc(F)ccc2/C1=C\c1ccc(S(C)(=O)=O)cc1	0.65
CCOC(=O)c1ccc(-n2c(C)c3c(OCC)cccc(=O)c3c2C)cc1	3.62*
Cc1cc(F)ccc1S(=O)(=O)Nc1c(C)n(C)n(-c2ccccc2)c1=O	-0.46
CCn1nc(C)c([N+](=O)[O-])c1-c1nnnn1-c1ccc(Cl)cc1	-0.12
CC1CCCN(C2CCN(Cc3ccccc3Cl)CC2)C1 (centres undefined)	0.63
CCOC(=O)c1c(N)oc2c(-c3ccc(C)cc3)c3c(C(=O)OCC)c(N)oc3cc12	-1.58
CC(C)(C)NC(=O)Nc1ccc(Cl)cc1	-0.17
O=c1[nH]c2c(F)cccc2c(O)c1-c1ccccc1	-0.48
COC(=O)C(CCSC)NC(=O)c1cc2c(n(-c3ccccc3)c1=O)CCCC2=O (centres undefined)	2.11
CCc1[nH]n2c(=O)cc(C)nc2c1-c1ccccc1	1.31
CC1(C)CC(N2CCCCC2)=CC(=S)S1	0.21
CC(C)CC1CC(C)(c2csc(Nc3ccccc3)n2)OC1=O (centres undefined)	-0.72
SMILES	Dicer processing
CCOc1cccc(C(c2c[nH]c3ccccc23)c2c[nH]c3ccccc23)c1OC	3.98*
Cc1cc(C)c2nc(NC3=NC(c4ccccc4)CC(=O)N3)nc(C)c2c1 (centres undefined)	3.5*
CCCCN1C(=O)C(O)(c2c(C)[nH]c3ccccc23)c2cc(Br)ccc21 (centres undefined)	0.9
CCOC(=O)c1c(N)oc2c(-c3ccc(C)c(C)c3)c3c(C(=O)OCC)c(N)oc3cc12	4.99*
CCCCC(=O)N(c1ccc2oc(=O)sc2c1)S(=O)(=O)c1ccc(OCC)cc1	0.55
CC1=C(C(=O)OCCc2ccccc2)C(c2ccsc2)C2=C(CCCC2=O)N1 (centres undefined)	3.75*
Cc1cc2c(cc1C)CSC(C)(c1ccc(F)cc1)SC2	-1.54
CC(C)(C)c1cc(C(C)(C)C)n(-c2cnc3ccccc3n2)n1	-1.69
Cc1cc(C)c2nc(Nc3nc(C)cc(=O)[nH]3)nc(C)c2c1	1.49
CC1=CC(C)C2(CO)COC(c3cccnc3)C1C2C (centres undefined)	0.1
CCOc1ccc(OCC)c2sc(C)nc12	3.2*

Assay outcomes as filed in PubChem.
